# Reference: PubChem BioAssay (NCI)
# About 83,000 compounds went through this panel and 20% of them were active in at least one assay; those are over-represented in the sample as a whole.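 Cell lines were cultured in 96-well plates, exposed to a single compound concentration, and assessed for percent growth 48 hours later.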 Unmarked numbers belong to inactive results. Calls of active or inactive are those of the source. The calls were made as follows: active = growth percent below 10; inactive = the rest.
# Tested on: HL-60(TB) leukemia
# Test: NCI-60 one-dose screen, 48 h (100 = growth as untreated, 0 = no growth, -100 = all killed)
# Conditions: 10 µM unless noted
row,Compound,growth
1,CCCCCCCCCCCCCCCC(=O)OC1[C@@H](OC(=O)CCCCCCCCCCCCCCC)[C@@H](C(=O)N[C@@H](CCCCN)C(=O)OC)O[C@H]1n1cnc2c(=O)[nH]c(NC(=O)C(C)C)nc21 (stereo not given in full),98.3%
2,O=c1[nH][n+](-c2ccc(Cl)cc2)no1,24.9%
3,COc1ccc(/C=C/C(c2cc(OC)c(OC)c(OC)c2)n2cncn2)cc1 (stereo not given),-17.9% (active)
4,O=C1/C(=C\c2cccn2Cc2ccc(F)cc2)c2ccccc2N1c1c(Cl)cccc1Cl,96.5%
5,Nc1n[nH]c2cccc(C#Cc3cccc(C(=O)Nc4cc(CN5CCOCC5)cc(C(F)(F)F)c4)c3)c12,16.6%
6,CCC1=CCC[C@@]2(C)CCC[C@@]3(C)CCCC(C)(C)[C@]1([O-])[O+]32,107%
7,O=C(Nc1cn[nH]c1-c1nc2ccc(CN3CCOCC3)cc2[nH]1)NC1CC1,-27.1% (active)
8,Cn1cc(-c2csc(-c3c[nH]c4ccc(F)cc34)n2)c2cccnc21,24.5%
9,COc1cnc2c(c1)C(=O)c1c-2n(CCCN2CCOCC2)c(=O)c2cc(Cl)ccc12,-4.61% (active)
10,Cn1cnc([N+](=O)[O-])c1S(=O)(=O)Oc1ccc(Cl)cc1,-35.2% (active)
11,CCCCCCNC(=O)Oc1ccc(/C(=C(/CC)Cc2ccccc2)c2ccc(OCCN3CCCCC3)cc2)cc1,75.1%
12,Cc1ccc(C(CN(C)C)C(=O)c2ccccc2)cc1 (stereo not given),-31.3% (active)
13,CN(C)CCCNC1=C(Cl)C(=O)c2ccccc2C1=O,45.3%
14,O=C1c2ccccc2C(=Cc2ccccc2)c2ccccc21,-1.29% (active)
15,COc1cc([C@@H]2c3cc4c(cc3C(OC3O[C@@H]5COC(C)O[C@H]5[C@H](O)[C@H]3O)C3COC(=O)[C@@H]32)OCO4)cc(OC)c1O (stereo not given in full),-2.39% (active)
16,COc1cccc(-c2nc3sccn3c2-c2ccnc(NCCCNS(=O)(=O)c3cccc(F)c3)c2)c1,-26.9% (active)
17,O=C1CCCCN1CCCCC#Cc1cccc(C#Cc2cccnc2)c1,-23.2% (active)
18,CCOc1c(Br)cc(C2C(C(=O)OC)=CN(C)C=C2C(=O)OC)cc1OC,35.5%

row,Compound,growth
1,Nc1nc(Cl)nc2c1ncn2C1O[C@H](CO)[C@@H](O)[C@@H]1F (stereo not given in full),-34.8% (active)
2,COc1cc(/C=C2\CN(S(=O)(=O)c3ccccc3)C/C(=C\c3cc(CN4CCCCC4)c(O)c(OC)c3)C2=O)cc(CN2CCCCC2)c1O,-37.6% (active)
3,CCCCNC(=O)Oc1ccc(/C(=C(/C)Cc2ccc(OC)cc2)c2ccc(OCCN3CCCCCC3)cc2)cc1,33.9%
4,COc1cccc(/C=C/C(=O)c2c(C)nc3ccccc3c2/C=C/c2ccccc2)c1OC,13.6%
5,CC(C)CC(NC(=O)OCC1c2ccccc2-c2ccccc21)C(=O)O (stereo not given),105%
6,Cc1cc2nc(-c3c(-c4ccc(F)cc4)nc4sccn34)[nH]c2cc1C,87.3%
7,O=C1C=CC(=O)N1c1ccccc1,44.5%
8,Cc1cc(=O)c2cc3nc(-c4cccnc4)oc3c(Br)c2o1,84.9%
9,Cc1cc(Cl)ccc1NS(=O)(=O)c1ccc(-c2cnc(C3CC3)o2)cc1,-36% (active)
10,COC(=O)c1ccc(C(=Nc2ccc(N(C)C(=O)CN3CCN(C)CC3)cc2)c2c(O)[nH]c3ccc(C(=O)OC)cc23)cc1,14.4%
11,Nc1nc(Cl)cc(=O)n1Cc1ccccc1,100%
12,Cc1cc(O)cc2c1[C@H]1CC[C@]3(C)[C@@H](O)CC[C@H]3[C@@H]1C=C2,70.6%
13,C#CCOc1ccc2ncnc(Nc3ccc(NC(=O)C=C)cc3)c2c1,-52.5% (active)
14,COc1cccc(NC(=O)Nc2ccc(Nc3ncnc4[nH]c(C)c(C)c34)cc2)c1,104%
15,COc1ccc2cnc(N)c(C#Cc3cc(C(=O)Nc4ccc(CN5CCN(C)CC5)c(C(F)(F)F)c4)cnc3C)c2c1,95%
16,CCOc1cccc(/C=N/NC(=O)c2cccc(Nc3ccnc(C(F)(F)F)c3)c2)c1O,14.1%
17,C/C(Cc1ccc(Cl)cc1)=C(\c1ccc(OCCN2CCCCCC2)cc1)c1ccc(OC(=O)c2ccccc2)cc1,23.1%
